Source: ChEMBL document CHEMBL1961873, “Compounds: GSK PKIS; Assays: Nanosyn kinase panel” (2012)

How the values were obtained:
[1] = target: 5'-AMP-activated protein kinase catalytic subunit alpha-2 (Homo sapiens) (UniProt P54646); conditions: at 1 µM
[2] = target: T1, NUAK family SNF1-like kinase 1 (Homo sapiens) (UniProt O60285); conditions: at 0.1 µM
T1 sequence (whole entry): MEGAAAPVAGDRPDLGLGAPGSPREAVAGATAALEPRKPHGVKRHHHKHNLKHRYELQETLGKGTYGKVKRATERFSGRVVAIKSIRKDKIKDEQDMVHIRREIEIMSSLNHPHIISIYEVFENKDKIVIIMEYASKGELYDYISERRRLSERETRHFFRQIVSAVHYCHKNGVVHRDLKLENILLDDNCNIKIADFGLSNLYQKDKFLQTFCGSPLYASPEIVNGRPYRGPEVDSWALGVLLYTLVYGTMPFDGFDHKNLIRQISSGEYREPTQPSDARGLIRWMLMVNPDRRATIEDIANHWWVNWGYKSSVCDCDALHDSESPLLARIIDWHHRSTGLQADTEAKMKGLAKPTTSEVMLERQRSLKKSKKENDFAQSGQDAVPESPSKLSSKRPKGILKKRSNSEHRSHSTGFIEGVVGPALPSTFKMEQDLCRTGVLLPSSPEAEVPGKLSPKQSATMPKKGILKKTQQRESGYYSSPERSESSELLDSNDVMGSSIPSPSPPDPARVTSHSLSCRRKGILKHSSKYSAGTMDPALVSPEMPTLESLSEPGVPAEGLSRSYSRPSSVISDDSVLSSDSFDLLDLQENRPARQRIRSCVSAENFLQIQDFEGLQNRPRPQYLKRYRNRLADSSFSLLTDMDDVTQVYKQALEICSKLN

[3] = target: T1, NUAK family SNF1-like kinase 1 (Homo sapiens); conditions: at 1 µM
[4] = target: T2, Serine/threonine-protein kinase BRSK1 (Homo sapiens) (UniProt Q8TDC3); conditions: at 0.1 µM
T2 sequence (whole entry): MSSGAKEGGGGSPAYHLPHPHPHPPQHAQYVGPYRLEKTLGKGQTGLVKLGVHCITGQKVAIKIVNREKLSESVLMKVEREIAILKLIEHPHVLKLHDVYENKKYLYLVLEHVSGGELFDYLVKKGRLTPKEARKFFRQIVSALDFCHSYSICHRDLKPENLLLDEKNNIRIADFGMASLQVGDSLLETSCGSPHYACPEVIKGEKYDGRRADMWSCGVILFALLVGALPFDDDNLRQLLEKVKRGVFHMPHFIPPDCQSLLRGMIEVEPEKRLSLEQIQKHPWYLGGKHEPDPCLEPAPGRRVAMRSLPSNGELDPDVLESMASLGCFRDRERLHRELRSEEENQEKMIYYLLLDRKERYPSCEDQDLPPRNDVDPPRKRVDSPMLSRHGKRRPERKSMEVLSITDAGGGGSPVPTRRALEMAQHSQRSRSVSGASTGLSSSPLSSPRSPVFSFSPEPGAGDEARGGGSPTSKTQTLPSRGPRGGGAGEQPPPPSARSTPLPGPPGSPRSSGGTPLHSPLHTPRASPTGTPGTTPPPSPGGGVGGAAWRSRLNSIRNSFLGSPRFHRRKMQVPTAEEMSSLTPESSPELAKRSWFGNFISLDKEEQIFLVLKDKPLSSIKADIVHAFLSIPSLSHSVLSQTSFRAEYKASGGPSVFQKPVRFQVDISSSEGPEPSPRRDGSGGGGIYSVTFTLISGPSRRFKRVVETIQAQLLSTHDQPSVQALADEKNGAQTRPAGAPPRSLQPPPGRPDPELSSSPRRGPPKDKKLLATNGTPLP

[5] = target: T2, Serine/threonine-protein kinase BRSK1 (Homo sapiens); conditions: at 1 µM
[6] = target: T3, Serine/threonine-protein kinase BRSK2 (Homo sapiens) (UniProt Q8IWQ3); conditions: at 0.1 µM
T3 sequence (whole entry): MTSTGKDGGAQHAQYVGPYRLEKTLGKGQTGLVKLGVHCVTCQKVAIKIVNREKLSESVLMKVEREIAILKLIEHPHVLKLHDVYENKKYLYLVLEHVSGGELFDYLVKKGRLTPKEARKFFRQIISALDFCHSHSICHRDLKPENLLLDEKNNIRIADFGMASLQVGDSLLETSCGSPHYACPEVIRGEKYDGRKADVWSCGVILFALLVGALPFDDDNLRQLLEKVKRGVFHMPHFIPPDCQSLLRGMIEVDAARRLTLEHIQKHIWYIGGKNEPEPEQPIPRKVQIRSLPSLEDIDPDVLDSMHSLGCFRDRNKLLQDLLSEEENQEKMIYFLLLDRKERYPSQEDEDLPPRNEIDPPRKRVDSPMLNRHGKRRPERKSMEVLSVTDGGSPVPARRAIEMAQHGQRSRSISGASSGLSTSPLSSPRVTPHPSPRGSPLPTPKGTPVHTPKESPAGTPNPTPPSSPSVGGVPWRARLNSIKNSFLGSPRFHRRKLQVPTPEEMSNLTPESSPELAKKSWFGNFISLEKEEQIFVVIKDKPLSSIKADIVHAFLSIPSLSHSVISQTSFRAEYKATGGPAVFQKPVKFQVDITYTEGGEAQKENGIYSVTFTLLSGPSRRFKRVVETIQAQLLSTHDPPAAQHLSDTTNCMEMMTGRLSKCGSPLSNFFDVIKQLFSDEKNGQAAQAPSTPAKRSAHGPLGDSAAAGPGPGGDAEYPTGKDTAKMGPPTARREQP

[7] = target: T3, Serine/threonine-protein kinase BRSK2 (Homo sapiens); conditions: at 1 µM
[8] = target: Calcium/calmodulin-dependent protein kinase type 1D (Homo sapiens) (UniProt Q8IU85); conditions: at 0.1 µM
[9] = target: Calcium/calmodulin-dependent protein kinase type 1D (Homo sapiens) (UniProt Q8IU85); conditions: at 1 µM
[10] = target: Calcium/calmodulin-dependent protein kinase type II subunit alpha (Homo sapiens) (UniProt Q9UQM7); conditions: at 0.1 µM
[11] = target: Calcium/calmodulin-dependent protein kinase type II subunit alpha (Homo sapiens) (UniProt Q9UQM7); conditions: at 1 µM
[12] = target: Calcium/calmodulin-dependent protein kinase type II subunit delta (Homo sapiens) (UniProt Q13557); conditions: at 0.1 µM
[13] = target: Calcium/calmodulin-dependent protein kinase type II subunit delta (Homo sapiens) (UniProt Q13557); conditions: at 1 µM
[14] = target: T4, Calcium/calmodulin-dependent protein kinase type IV (Homo sapiens) (UniProt Q16566); conditions: at 0.1 µM
T4 sequence (whole entry): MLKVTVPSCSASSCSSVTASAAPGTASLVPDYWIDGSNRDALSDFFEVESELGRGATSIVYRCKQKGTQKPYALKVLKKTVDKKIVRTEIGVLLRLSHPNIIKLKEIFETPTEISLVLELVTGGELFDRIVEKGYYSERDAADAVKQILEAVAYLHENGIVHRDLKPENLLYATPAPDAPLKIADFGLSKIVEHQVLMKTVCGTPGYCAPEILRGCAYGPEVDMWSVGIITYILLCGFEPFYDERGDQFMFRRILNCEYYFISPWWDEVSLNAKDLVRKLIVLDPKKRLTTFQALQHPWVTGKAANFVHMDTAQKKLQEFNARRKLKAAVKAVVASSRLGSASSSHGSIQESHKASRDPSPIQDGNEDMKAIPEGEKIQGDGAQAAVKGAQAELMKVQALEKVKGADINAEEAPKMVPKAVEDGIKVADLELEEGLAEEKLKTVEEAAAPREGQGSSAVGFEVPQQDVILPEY

[15] = target: T4, Calcium/calmodulin-dependent protein kinase type IV (Homo sapiens); conditions: at 1 µM
[16] = target: T5, Serine/threonine-protein kinase Chk1 (Homo sapiens) (UniProt O14757); conditions: at 0.1 µM
T5 sequence (whole entry): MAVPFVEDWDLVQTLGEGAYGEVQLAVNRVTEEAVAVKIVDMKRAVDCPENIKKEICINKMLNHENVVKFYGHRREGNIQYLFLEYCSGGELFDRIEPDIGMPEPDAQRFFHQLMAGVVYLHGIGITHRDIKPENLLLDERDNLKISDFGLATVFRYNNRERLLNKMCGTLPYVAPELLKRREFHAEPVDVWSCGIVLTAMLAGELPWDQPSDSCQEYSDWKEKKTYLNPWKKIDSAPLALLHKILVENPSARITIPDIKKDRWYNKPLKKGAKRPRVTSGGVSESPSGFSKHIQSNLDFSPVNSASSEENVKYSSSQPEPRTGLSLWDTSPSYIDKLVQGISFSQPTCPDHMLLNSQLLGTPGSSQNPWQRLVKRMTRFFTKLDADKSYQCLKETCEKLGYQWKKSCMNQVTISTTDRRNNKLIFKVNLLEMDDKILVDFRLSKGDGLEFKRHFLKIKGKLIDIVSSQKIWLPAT

[17] = target: T5, Serine/threonine-protein kinase Chk1 (Homo sapiens); conditions: at 1 µM
[18] = target: Serine/threonine-protein kinase Chk2 (Homo sapiens) (UniProt O96017); conditions: at 0.1 µM
[19] = target: Serine/threonine-protein kinase Chk2 (Homo sapiens) (UniProt O96017); conditions: at 1 µM
[20] = target: Death-associated protein kinase 1 (Homo sapiens) (UniProt P53355); conditions: at 0.1 µM;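 further: reported figure is the mean inhibition of DAPK1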
Chain of Death-associated protein kinase 1 (Homo sapiens) (P53355 whole entry, looked up): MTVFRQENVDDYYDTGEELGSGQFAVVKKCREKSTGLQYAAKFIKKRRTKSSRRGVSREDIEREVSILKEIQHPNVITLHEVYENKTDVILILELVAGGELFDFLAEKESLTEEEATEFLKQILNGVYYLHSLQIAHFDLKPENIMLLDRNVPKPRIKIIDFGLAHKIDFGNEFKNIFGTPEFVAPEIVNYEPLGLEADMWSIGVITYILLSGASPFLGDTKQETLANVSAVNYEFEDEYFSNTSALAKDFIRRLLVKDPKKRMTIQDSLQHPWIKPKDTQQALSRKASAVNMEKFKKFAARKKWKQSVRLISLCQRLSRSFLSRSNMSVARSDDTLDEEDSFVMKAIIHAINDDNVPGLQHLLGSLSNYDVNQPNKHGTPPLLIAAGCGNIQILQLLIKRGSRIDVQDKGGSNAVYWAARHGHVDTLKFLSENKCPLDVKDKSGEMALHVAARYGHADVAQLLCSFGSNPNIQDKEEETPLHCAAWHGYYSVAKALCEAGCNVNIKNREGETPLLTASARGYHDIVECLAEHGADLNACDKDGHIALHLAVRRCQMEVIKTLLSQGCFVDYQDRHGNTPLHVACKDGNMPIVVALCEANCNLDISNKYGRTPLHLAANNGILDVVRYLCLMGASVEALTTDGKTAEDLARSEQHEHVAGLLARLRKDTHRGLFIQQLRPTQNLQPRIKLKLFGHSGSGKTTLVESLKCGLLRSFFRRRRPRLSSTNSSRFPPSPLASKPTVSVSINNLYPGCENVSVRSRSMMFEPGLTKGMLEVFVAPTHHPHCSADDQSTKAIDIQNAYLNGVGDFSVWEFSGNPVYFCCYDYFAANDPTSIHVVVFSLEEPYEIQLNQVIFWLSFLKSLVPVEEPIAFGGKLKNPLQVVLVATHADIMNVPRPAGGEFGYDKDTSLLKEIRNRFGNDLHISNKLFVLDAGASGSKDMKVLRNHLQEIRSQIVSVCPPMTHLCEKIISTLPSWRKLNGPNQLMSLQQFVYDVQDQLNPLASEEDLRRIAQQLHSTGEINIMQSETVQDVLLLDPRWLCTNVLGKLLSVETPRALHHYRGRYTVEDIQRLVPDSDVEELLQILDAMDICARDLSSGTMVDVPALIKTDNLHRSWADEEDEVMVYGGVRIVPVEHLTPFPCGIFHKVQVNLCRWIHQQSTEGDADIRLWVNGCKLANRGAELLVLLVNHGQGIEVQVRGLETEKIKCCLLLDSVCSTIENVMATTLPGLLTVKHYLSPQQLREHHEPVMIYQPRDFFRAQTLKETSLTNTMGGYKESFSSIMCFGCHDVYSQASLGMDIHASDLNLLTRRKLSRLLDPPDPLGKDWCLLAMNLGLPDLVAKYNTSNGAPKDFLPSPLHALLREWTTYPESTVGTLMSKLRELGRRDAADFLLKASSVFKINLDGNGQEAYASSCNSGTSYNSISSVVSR

Chain of Calcium/calmodulin-dependent protein kinase type II subunit delta (Homo sapiens) (Q13557 whole entry): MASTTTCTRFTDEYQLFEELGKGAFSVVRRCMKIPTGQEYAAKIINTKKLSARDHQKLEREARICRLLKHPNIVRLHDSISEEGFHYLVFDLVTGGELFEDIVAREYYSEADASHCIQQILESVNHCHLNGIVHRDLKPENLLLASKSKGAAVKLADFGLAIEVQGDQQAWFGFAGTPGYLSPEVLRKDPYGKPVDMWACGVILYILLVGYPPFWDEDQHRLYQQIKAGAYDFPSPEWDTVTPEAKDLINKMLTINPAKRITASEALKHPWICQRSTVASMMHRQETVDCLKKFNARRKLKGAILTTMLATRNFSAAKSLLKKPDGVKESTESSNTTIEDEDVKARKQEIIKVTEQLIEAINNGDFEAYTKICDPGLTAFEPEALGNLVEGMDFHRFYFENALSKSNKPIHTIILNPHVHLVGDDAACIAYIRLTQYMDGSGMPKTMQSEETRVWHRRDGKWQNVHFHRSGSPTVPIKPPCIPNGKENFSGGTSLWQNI
Chain of Calcium/calmodulin-dependent protein kinase type 1D (Homo sapiens) (Q8IU85 whole entry, looked up): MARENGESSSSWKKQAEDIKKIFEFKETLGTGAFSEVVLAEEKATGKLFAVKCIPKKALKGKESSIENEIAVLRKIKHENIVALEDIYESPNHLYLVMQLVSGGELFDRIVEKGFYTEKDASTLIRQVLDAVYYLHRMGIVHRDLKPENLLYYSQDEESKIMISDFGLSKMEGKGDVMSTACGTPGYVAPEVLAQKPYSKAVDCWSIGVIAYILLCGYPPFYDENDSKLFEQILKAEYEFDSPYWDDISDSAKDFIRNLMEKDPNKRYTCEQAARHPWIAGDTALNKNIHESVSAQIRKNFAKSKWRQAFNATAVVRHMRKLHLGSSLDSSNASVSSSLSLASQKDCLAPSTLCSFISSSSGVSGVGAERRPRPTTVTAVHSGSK
Chain of Serine/threonine-protein kinase Chk2 (Homo sapiens) (O96017 whole entry): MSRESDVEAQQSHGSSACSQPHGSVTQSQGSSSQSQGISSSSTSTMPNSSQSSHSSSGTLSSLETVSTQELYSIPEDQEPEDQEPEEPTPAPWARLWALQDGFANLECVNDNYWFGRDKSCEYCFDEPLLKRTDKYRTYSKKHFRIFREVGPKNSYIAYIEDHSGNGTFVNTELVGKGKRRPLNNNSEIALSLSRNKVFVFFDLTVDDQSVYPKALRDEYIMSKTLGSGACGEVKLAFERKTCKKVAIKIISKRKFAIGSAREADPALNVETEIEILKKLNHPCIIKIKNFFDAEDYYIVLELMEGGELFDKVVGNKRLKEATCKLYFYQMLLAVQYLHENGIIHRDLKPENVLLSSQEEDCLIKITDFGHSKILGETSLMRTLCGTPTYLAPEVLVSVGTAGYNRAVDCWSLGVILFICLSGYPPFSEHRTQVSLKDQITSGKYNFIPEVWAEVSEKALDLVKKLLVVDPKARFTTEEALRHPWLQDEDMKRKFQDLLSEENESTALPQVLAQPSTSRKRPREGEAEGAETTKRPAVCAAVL
Chain of Calcium/calmodulin-dependent protein kinase type II subunit alpha (Homo sapiens) (Q9UQM7 whole entry): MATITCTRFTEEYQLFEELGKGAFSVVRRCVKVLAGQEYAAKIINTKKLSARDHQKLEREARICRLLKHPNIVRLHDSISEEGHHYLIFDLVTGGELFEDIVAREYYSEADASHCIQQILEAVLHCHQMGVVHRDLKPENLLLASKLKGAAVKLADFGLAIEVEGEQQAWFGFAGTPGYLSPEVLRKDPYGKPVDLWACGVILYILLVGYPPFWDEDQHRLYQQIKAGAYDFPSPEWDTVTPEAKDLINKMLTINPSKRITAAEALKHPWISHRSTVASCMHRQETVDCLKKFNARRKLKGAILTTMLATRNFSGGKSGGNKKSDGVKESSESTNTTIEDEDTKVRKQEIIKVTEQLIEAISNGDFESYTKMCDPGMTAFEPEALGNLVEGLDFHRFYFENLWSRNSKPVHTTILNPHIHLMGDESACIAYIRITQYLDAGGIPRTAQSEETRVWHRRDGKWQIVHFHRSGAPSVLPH
Chain of 5'-AMP-activated protein kinase catalytic subunit alpha-2 (Homo sapiens) (P54646 whole entry, looked up): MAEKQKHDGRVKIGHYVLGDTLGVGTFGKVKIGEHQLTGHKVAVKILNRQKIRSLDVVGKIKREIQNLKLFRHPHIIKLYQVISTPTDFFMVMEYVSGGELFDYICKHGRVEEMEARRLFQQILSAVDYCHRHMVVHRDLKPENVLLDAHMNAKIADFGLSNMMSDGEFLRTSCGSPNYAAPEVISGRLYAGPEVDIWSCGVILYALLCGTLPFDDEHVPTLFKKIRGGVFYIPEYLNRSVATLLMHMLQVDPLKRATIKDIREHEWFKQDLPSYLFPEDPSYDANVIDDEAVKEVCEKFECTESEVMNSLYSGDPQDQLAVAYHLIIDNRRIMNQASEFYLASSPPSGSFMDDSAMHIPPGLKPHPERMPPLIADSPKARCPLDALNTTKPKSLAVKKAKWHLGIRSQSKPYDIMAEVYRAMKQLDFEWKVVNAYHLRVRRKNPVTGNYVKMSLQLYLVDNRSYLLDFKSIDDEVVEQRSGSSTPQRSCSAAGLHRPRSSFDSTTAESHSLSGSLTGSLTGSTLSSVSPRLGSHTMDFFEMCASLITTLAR

SMILES | inhibition [1] | inhibition [2] | inhibition [3] | inhibition [4] | inhibition [5] | inhibition [6] | inhibition [7] | inhibition [8] | inhibition [9] | inhibition [10] | inhibition [11] | inhibition [12] | inhibition [13] | inhibition [14] | inhibition [15] | inhibition [16] | inhibition [17] | inhibition [18] | inhibition [19] | inhibition [20]
CCC(=O)Nc1ccc(C)c(-c2ccc(C(=O)NCC3CC3)cc2)c1 | 2.49% | 0.85% | 1.36% | 1.35% | 0.24% | 1.47% | 2.78% | 0.77% | 1.64% | 1.27% | 1.21% | 2.68% | 4.75% | -0.67% | 2.05% | 0.06% | -0.8% | 3.52% | 5.57% | -0.61%
CN(C)CCOc1ccc(-c2cc(-c3ccc4c(c3)CCC4=NO)c(-c3ccncc3)o2)cc1 | 0.01% | 0.84% | -0.24% | -0.05% | -0.95% | -0.42% | 1.46% | -0.88% | 1.79% | -1.08% | 0.22% | -0.38% | 2.18% | -0.94% | 1.99% | -2.19% | -2.8% | -1.13% | -1.56% | -1.01%
O=C(Nc1n[nH]c2nc(-c3ccco3)ccc12)C1CC1 | 3.94% | 0.19% | 2.78% | 0.98% | 3.49% | 0.55% | 4.63% | 0.8% | 2.1% | 1.71% | 1.36% | 2.25% | 2.34% | 2.75% | 3.02% | 1.37% | 8.39% | 4.66% | 6.05% | 7.38%
c1ccc(-c2n[nH]cc2-c2ccnc(-c3ccc(OCCN4CCOCC4)cc3)c2)nc1 | 4.37% | 5.95% | 7.16% | 8.84% | 6.57% | 6.13% | 4.06% | 2.06% | 3.63% | -0.64% | 0.85% | -1.29% | -0.13% | -0.9% | 0.4% | 1.01% | -1.98% | 3.21% | 2.24% | 1%
CCN(CC)Cc1ccc(Nc2nccc(-c3cnn4ncccc34)n2)cc1 | 12.7% | 69% | 84.3% | 3.36% | 3.16% | 2.2% | 10.6% | -0.62% | 4.23% | 2.6% | 4.21% | 3.84% | 14.3% | -0.37% | 0.34% | 1.29% | 11.6% | 2.5% | 7.56% | 2.68%
O=C1Nc2ccccc2/C1=C/Nc1ccc(-n2cncn2)cc1 | 15.5% | 8.76% | 38.7% | 2.17% | 17.2% | 4.08% | 26.3% | 0.18% | 0.98% | 3.66% | 4.05% | 2.3% | 6.83% | -0.87% | -2.92% | 1.77% | 13.5% | 3.98% | 14.9% | 5.75%
